The record followed here is the supplement of paper PMC7366291.

Counter-ions that a name gives are not always drawn. ± gives the standard deviation of the averaged measurements.

The subject of this assay is Danio rerio Tg(wt1b:EGFP) embryo, pronephros. The experiment in a line: glomerular width (mean of left and right), fold change vs DMSO control; higher = wider glomerulus. The conditions noted are these: 25 µM; exposure: 24-48 hpf. The essentials:
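Features are reported as fold changes against the mean of same-day DMSO-treated embryos. Before that, values more than 2 SD away from the feature mean were excluded. The embryos, dechorionated Tg(wt1b:EGFP) zebrafish, had been exposed from 24 to 48 hpf at 28.5°C to 25 μM compound in 0.5% DMSO in HEPES-buffered E3 with 0.003% PTU, and distances and angles came from 16 manually set points on maximum projections of dorsal pronephros images in Fiji.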
In turn, `COc1cc(N)c(Cl)cc1C(=O)NC1CCN(Cc2ccccc2)CC1` [Clebopride maleate] came in with a glomerular width of 0.9245 ± 0.0057. The result for `NS(=O)(=O)c1cc(Cl)c(Cl)c(S(N)(=O)=O)c1` [Dichlorphenamide] reads 1.15 ± 0.06; that for `CCC1NC(=O)c2cc(S(N)(=O)=O)c(Cl)cc2N1` (stereo not drawn) [Quinethazone], 1.05 ± 0.063; that for `CC(C)C(=O)Nc1ccc([N+](=O)[O-])c(C(F)(F)F)c1` [Flutamide], 1.12 ± 0.03. Then `CNCCCC1c2ccccc2C=Cc2ccccc21` [Protriptyline hydrochloride], with 1.07 ± 0.027; and `COc1ccc(CN2CCN(C(c3ccc(F)cc3)c3ccc(F)cc3)CC2)c(OC)c1OC` [Lomerizine hydrochloride], with 0.9746 ± 0.0083.

In the case of `c1ccc2[nH]c(-c3cscn3)nc2c1` [Tiabendazole], the glomerular width was found to be 1.01 ± 0.12. Then `O=C1CN(/N=C/c2ccc([N+](=O)[O-])o2)C(=O)N1` [Nitrofurantoin], with 1.04 ± 0.012. In turn, `COc1cc2nc(N3CCN(C(=O)c4ccco4)CC3)nc(N)c2cc1OC` [Prazosin hydrochloride] yielded a glomerular width of 1 ± 0.021. `C[C@H](CCC(=O)O)[C@H]1CC[C@H]2[C@@H]3[C@@H](O)C[C@@H]4C[C@H](O)CC[C@]4(C)[C@H]3CC[C@]12C` [Urosiol] registered a glomerular width of 0.775 ± 0.074. Then `CC(C)(Oc1ccc(Cl)cc1)C(=O)O` [Clofibric acid], with 0.927 ± 0.036; and `CCCc1nc2c(C)cc(-c3nc4ccccc4n3C)cc2n1Cc1ccc(-c2ccccc2C(=O)O)cc1` [Telmisartan], with 0.988 ± 0.024; and `CN(C)c1ccc(O)c2c1C[C@H]1C[C@H]3[C@H](N(C)C)C(O)=C(C(N)=O)C(=O)[C@@]3(O)C(O)=C1C2=O` [Minocycline hydrochloride], with 1.02 ± 0.024.
